The assay deals with OVCAR-3-derived ovarian cancer stem-like cells (spheroids). Kind of assay: cell growth relative to untreated control; higher = more growth (less inhibition). The following applies: 2.29 µM; 96 h. The gist of the method:
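Viability of stem-like cells from OVCAR-3 spheroids was assessed with TOX8 resazurin fluorescence at ex 560/em 590 nm. The cells had been trypsin-dissociated, seeded at 50,000 cells/mL in stem cell medium in ultra-low attachment 96-well plates and preincubated 24 h, then treated with compounds at 2.29 uM for 96 h at 37°C, 5% CO2, in 4 replicate wells, with fluorescence read after 4 h. Results were converted to percent growth against untreated wells after blank subtraction and Grubbs outlier removal.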

Each structure is given as a SMILES string. Values joined by “and” are separate entries in the source; they are usually repeats but may differ in a detail not shown here. Equal values may be shown once. ± gives the standard deviation.

In turn, `CO[C@H]1C[C@@H]2CC[C@@H](C)[C@@](O)(O2)C(=O)C(=O)N2CCCC[C@H]2C(=O)O[C@H]([C@H](C)C[C@@H]2CC[C@@H](O)[C@H](OC)C2)CC(=O)[C@H](C)/C=C(\C)[C@@H](O)[C@@H](OC)C(=O)[C@H](C)C[C@H](C)/C=C/C=C/C=C/1C` registered a cell growth of 97 ± 21%. `CCOc1ccccc1NC(=O)CC1Sc2ccccc2NC1=O` (configuration not stated) registered a cell growth of 70.6 ± 14%. In the case of `Cc1c2ccnc(C(N)=O)c2c(C)c2c1[nH]c1ccccc12`, the cell growth is 113 ± 10%. Turning to `NC(=O)c1csc(C2OC(CO)C(O)C2O)n1` (configuration not stated), the cell growth was found to be 90.6 ± 11%. In turn, `Cc1ccc(S(=O)(=O)c2ccc([N+](=O)[O-])o2)cc1` came in with a cell growth of 47.4 ± 31%. The same measure for `CN(C)CCOc1ccc(I)cc1Cc1ccccc1`: 74.4 ± 31%; for `COC(=O)C(=O)C(C(=O)C(=O)Nc1cc(C)ccc1C)c1nc2ccc(C(=O)c3ccccc3)cc2[nH]c1=O` (configuration not stated): 91.5 ± 15%; for `[Mo]`: 97% and 106%. Regarding `COC(=O)C[S+]([O-])c1ccccc1` (configuration not stated), the cell growth came to 84.6 ± 18%. For the compound `Cc1ccc(NC(=S)C#N)c(C)c1`, the cell growth turned out to be 89.9 ± 27%. The same measure for `Cn1cnc([N+](=O)[O-])c1Sc1nnnn1-c1ccccc1`: 92.6 ± 24%; for `C[C@H](CN1CC(=O)NC(=O)C1)N1CC(=O)NC(=O)C1`: 131 ± 20%.

Consider `Cc1ccc2[c](c1)[Sn]([c]1ccccc1)([c]1ccccc1)[c]1cc(C)ccc1N2C`, for which the cell growth was 87.8 ± 12%. Take `Cc1nc(Cl)c(C)c(Cl)n1`: the cell growth worked out at 88.2 ± 11%. With `CC1=CC(=O)c2cccc(NC3=NCCO3)c21`, the cell growth turned out to be 92.8 ± 25%.

For `O=C1C(=O)c2ccccc2C(O)=C1CCCc1ccc(Oc2ccccc2)cc1`, the cell growth was determined as 87.1 ± 37%.

Regarding `Cc1cc2cc3cc(C)c(N)cc3nc2cc1N`, the cell growth turned out to be 40.2 ± 5.5%. For `CCCC(=O)[O-].[Na+]`, the cell growth amounted to 88.2 ± 19%. `COC(C(=O)C(O)C(C)O)C1Cc2cc3cc(OC4CC(OC5CC(O)C(O)C(C)O5)C(O)C(C)O4)c(C)c(O)c3c(O)c2C(=O)C1OC1CC(OC2CC(OC3CC(O)C(OC)C(C)O3)C(O)C(C)O2)C(O)C(C)O1` (configuration not stated) returned a cell growth of 54.3 ± 53%. The same measure for `CCN(CC)CCNc1ccc(CO)c2sc3ccccc3c(=O)c12`: 99 ± 39%; for `O=C1c2cccc(NCCCNCCO)c2C(=O)c2cccc(NCCCNCCO)c21`: 57.9 ± 16%. `Nc1nc(N)c(-c2cccc(C(F)(F)F)c2)c(Cc2cccc(C(F)(F)F)c2)n1` came in with a cell growth of 114 ± 34%.

Regarding `CC(C)=CCC1=C(O)c2ccccc2C(=O)C1=O`, the cell growth stood at 109 ± 28%.

In the case of `CCOC(=O)CNC(=O)NC12CC3CC(CC(C3)C1)C2`, the cell growth stood at 95.4 ± 18%. On to `CCOC(=O)c1ccc(N=Cc2ccc(N(CCC#N)CCC#N)cc2)cc1`, for which the cell growth was 101 ± 20%. The figure for `Fc1cccc(Cl)c1C1SCc2nc3ccccc3n21` (configuration not stated) is 22.8 ± 9.7%. The figure for `Nc1ncnc2c1nnn2[C@@H]1O[C@H](CO)[C@@H](O)[C@H]1O` is 23.1 ± 4.4%; for `Cc1ccccc1NC(=O)/C=N/O` it is 81 ± 7.2%; for `O=C(O)c1ccc(NC(c2ccccc2)c2ccc3cccnc3c2O)cc1` (configuration not stated) it is 89.7 ± 46%.

In turn, `Cc1[nH]c(=O)[nH]c(=O)c1/C=C/C(=O)NC(CO)CC(C)C` (configuration not stated) had a cell growth of 94.2 ± 22%. The figure for `CN(C)c1ccc(/C=C2\Cc3ccccc3C2=O)cc1Br` is 169 ± 23%.

The compound `COC(=O)NC1C(C)OC(OC2C/C=C(/C)C3C=CC4C(OC5CC(OC6CCC(OC7CC(O)C(OC8CCC(O)C(C)O8)C(C)O7)C(C)O6)C(OC(C)=O)C(C)O5)C(C)CC(C)C4C3(C)/C(O)=C3/C(=O)OC4(CC(C=O)=CC(O)C4/C=C\2C)C3=O)CC1(C)[N+](=O)[O-]` (configuration not stated) registered a cell growth of 61.9 ± 10%. For the compound `O=C1/C(=C\c2ccccc2)CN(C(=O)/C=C/c2ccccc2)C/C1=C\c1ccccc1`, the cell growth was 74.7 ± 18%. The same measure for `CC(=O)[O][Hg].c1ccc2c(c1)ccc1ccccc12`: 132 ± 32%; for `COc1ccc(N=C2C(=Nc3ccc(OC)cc3)N(c3ccc(N(C)C)cc3)C(=S)N2c2ccc(OC)cc2)cc1`: 72.3 ± 12%.

For `COc1cc2cc3c4cc(OC)c(OC)cc4cc[n+]3c(C)c2cc1OC.O=C(O)CS(=O)(=O)[O-]`, the cell growth is 53.7 ± 9.7%. With `CC(C)(C)[Si](C)(C)OCC1CCC(n2cnc3c(N)ncnc32)O1` (configuration not stated), the cell growth is 111 ± 23%.

Regarding `COC(=O)C1c2cc3c(c(O)c2C(OC2OC(C)C(OC)C(C)(OC)C2OC)CC1(C)O)C(=O)c1c(O)cc2c(c1C3=O)OC1OC2(C)C(O)C(N(C)C)C1O` (configuration not stated), the cell growth is 51.8 ± 47%. `CN(C)c1ccc2c(SCC(=O)OCC(=O)[C@@]3(O)CC[C@H]4[C@@H]5CCC6=CC(=O)C=C[C@]6(C)[C@H]5C(=O)C[C@@]43C)c3ccc(N(C)C)cc3nc2c1` returned a cell growth of 59.1 ± 8.1%. In the case of `CC1(C)C(O)OC(O)C1(C)C` (configuration not stated), the cell growth is 9.3 ± 2%. For the compound `C[CH2][Ge]([CH2]C)([CH2]C)[O]C(=O)CCC(=O)[O][Ge]([CH2]C)([CH2]C)[CH2]C`, the cell growth is 110 ± 7.5%. The same measure for `CC(Cc1ccccc1)NC1=NCCO1` (configuration not stated): 88.1 ± 13%; for `COc1ccc2nc3cc([N+](=O)[O-])ccc3c(NNc3ccccc3)c2c1`: 76.2 ± 22%; for `COc1ccc(C=CC(=O)Oc2cc(O)cc(O)c2)cc1`: 99.6 ± 16%. The figure for `COc1ccc(-n2/c(=N/C(=S)N(C)C)ss/c2=N\C(=S)N(C)C)cc1` is 111 ± 15%; for `Nc1ncnc2c([C@@H]3O[C@H](CO)[C@@H](O)[C@H]3O)c[nH]c12` it is 127 ± 35%; for `CCC1CN2CCc3cc(OC)c(OC)cc3C2CC1CC1c2cc(OC)c(OC)cc2CCN1C(=O)C1CCCN1C(=O)OCc1ccccc1` (configuration not stated) it is 122 ± 21%.

For the origin of these results see the supplement of paper PMC3484114.
